Screens deposited in PubChem BioAssay by National Center for Advancing Translational Sciences (NCATS).
VP16 counter: counter-screen for ROR gamma inhibitors: Gal4-VP16 reporter; AID 2546; actives 3.5% (n = 310,000); Potency, µM (highest dose often 53.6 µM), without a hit: at the highest dose activity, negative = inhibition, hits mostly inhibitors; Drosophila S2 Gal4-VP16 UAS-luciferase, luminescence, 20 h;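 also: Gal4-VP16 expression switched on by copper sulfate through the metallothionein promoter; nearly all actives have a fitted effect of over 50% in size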
RORgamma inh: blocks mouse ROR gamma transcriptional activity. Potency, µM (top dose mostly 53.6 µM), for inactives: at the highest dose activity change, negative = inhibition, usual class: inhibitors. actives 5.4% (n = 310,000). Drosophila S2 Gal4-RORgamma UAS-luciferase reporter, 20 h. AID 2551; also: nearly all actives have a fitted effect of over 60% in size
Target sequence (P51450 whole entry, looked up, the tested form may be a part): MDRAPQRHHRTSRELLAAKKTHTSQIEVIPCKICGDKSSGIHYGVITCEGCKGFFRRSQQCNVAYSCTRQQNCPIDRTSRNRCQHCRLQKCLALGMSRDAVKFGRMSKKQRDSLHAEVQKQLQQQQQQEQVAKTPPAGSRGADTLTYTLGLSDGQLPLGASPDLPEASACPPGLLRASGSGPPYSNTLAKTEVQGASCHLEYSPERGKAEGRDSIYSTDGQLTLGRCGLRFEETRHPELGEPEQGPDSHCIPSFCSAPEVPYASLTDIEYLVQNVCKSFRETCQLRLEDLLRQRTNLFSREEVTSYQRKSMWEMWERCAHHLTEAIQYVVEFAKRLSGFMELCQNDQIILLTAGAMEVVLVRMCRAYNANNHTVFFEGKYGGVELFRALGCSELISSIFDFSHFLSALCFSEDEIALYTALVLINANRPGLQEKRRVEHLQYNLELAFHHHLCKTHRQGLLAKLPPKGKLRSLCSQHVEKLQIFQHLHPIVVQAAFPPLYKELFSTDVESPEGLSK
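Stable Schneider cell line, Gal4 DNA-binding domain fused to ROR gamma, UAS-luciferase. Cmpd 1 hr RT → CuSO4 700 uM final → 20 hr RT → luciferase reagent 10 min → luminescence.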
DT40 TDP1 CPT: growth inhibition of DT40 Tdp1-/-;hTDP1 cells with camptothecin (screen for TDP1 inhibitors); chicken DT40 Tdp1-/-;hTDP1 cells + 20 nM CPT, ATP luminescence, 48 h; Potency, µM (titrated, usually from 46.2 µM), for inactives: top-dose activity change, negative = growth inhibition, hits mostly inhibitors; actives 12% (n = 420,000); AID 686979; also: nearly all actives have a fitted effect of over 55% in size
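Cell growth measured by CellTiter-Glo luminescence after a minimum 48 h, 37 C compound exposure with 20 nM CPT in Tdp1-knockout DT40 cells stably expressing hTDP1, seeded 400/well; qHTS titration format.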
ALOX12 inh: inhibitors of human 12S-lipoxygenase ALOX12. AID 1671190. purified 12hLO, xylenol orange hydroperoxide absorbance. actives 1.1% (n = 580,000). Potency, µM (top dose mostly 108 µM), inactives show top-dose activity change, negative = inhibition, most hits filed as inhibitors
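Purified human 12hLO at 150 nM in 25 mM Hepes, 0.01% Triton X-100, pH 7.0, preincubated 15 min at room temperature with compound. Reaction started with 40 uM arachidonic acid, 30 min at room temperature. Hydroperoxide measured by Fe-xylenol orange, 573/405 nm absorbance ratio.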
TDP1 cell noCPT: qHTS for Inhibitors of human tyrosyl-DNA phosphodiesterase 1 (TDP1): qHTS in cells in absence of CPT; actives 15% (n = 420,000); Potency, µM (doses to about 46.2 µM), inactives show at the top dose activity change, negative = growth inhibition, hits mostly inhibitors; DT40 Tdp1-/- hTDP1 cells, no CPT, ATP luminescence, 48 h; also: nearly all actives have a fitted effect of over 55% in size
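Chicken DT40 Tdp1-/- cells complemented with human TDP1, screened without camptothecin (DMSO vehicle only), 400 cells/well. Compounds pin-transferred, cells incubated at 37 °C for at least 48 hr. Growth read as ATP-dependent luminescence (CellTiter-Glo, 30 min at RT).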
ELG1 DNA repair: ELG1-dependent DNA repair inhibition | HEK293T ELG1-luciferase reporter, luminescence, 16 h; DNA damage induced by 5-fluorouridine | Potency, µM (doses to about 46.1 µM), inactives show at the highest dose activity change, negative = inhibition, actives largely listed as inhibitors | AID 504467 | actives 2.3% (n = 330,000); also: nearly all actives have a fitted effect of over 55% in size
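Luminescence from the luciferase reporter, measured 30 min after ONE-Glo reagent at room temperature, was the read-out. Beforehand, 2,000 cells per well were exposed for 16 hr at 37 °C to 5-fluorouridine together with compound or vehicle.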
Numbers without * were called inactive; [ ] = dose if it differs, or a comment. An excerpt weighted towards active compounds, which were near 15% of everything screened. Calls follow the shape of the dose curve; as a rule, active = well fitted curve in the direction sought with a large enough effect; inconclusive = small, poorly fitted or top-dose-only effect, or another doubt; inactive = no such curve, though single readings can be large; an effect the other way counts as inactive or inconclusive. % is scaled to controls: 0 for no effect and ±100 for the full control effect; potency is read from the fitted curve at half-maximal effect.

Results for Cc1ccc(NC(=O)CSc2ncc(-c3ccc(Cl)cc3)o2)cc1C ?
ALOX12 inh: -2%

What do the screens show for `O=C1c2[nH]nc(-c3ccc(F)cc3)c2C(c2ccccc2F)N1c1ccccc1` (centres undefined)?
DT40 TDP1 CPT: inconclusive; ALOX12 inh: inconclusive; TDP1 cell noCPT: 21µM*

What do the screens show for `Cc1ccc(-n2c(O)c(/C=N/NC(=O)C3COc4ccccc4O3)c3ccccc3c2=O)cc1` (centres undefined)?
VP16 counter: 3.2µM*; RORgamma inh: 4µM*; DT40 TDP1 CPT: inconclusive; ALOX12 inh: -25%; TDP1 cell noCPT: 26µM*; ELG1 DNA repair: -17%

How did CCCCCN1CSC(=S)N(Cc2ccccc2)C1 do in these assays?
VP16 counter: 18µM*; RORgamma inh: 10µM*; DT40 TDP1 CPT: 4.6µM*; ALOX12 inh: inconclusive; TDP1 cell noCPT: 3.7µM*; ELG1 DNA repair: inconclusive

Results for Cc1ccc(-c2ccc3nnc(CNC(=O)CSc4ccncc4)n3n2)cc1 ?
ALOX12 inh: 15%

What do the screens show for `COc1ccc(C(=O)N2CCC3(CC2)N=C(c2ccc(Cl)cc2)NO3)cc1OC`?
ALOX12 inh: 2%

What do the screens show for `Cc1ccc(S(=O)(=O)N2CCCN(C(=O)c3cnn(Cc4ccccc4Cl)c3)CC2)cc1`?
ALOX12 inh: -2%

What do the screens show for `CCOc1ccccc1CN1CCC(C)(c2noc(C3CCOCC3)n2)CC1`?
ALOX12 inh: 35%

How did Cn1nccc1CN1CCC2(CNc3ccccc3[S+](=O)([O-])N2)C1 (centres undefined) do in these assays?
ALOX12 inh: 65%[176 µM]

What do the screens show for `CCOc1ccc(C(=O)Nc2cccc(-c3nc4ccccc4o3)c2C)cc1[N+](=O)[O-]`?
ALOX12 inh: -21%

How did Cc1cc(C)c2c(c1)C(=O)/C(=C\c1ccccc1)CC2 do in these assays?
ALOX12 inh: 21%

What do the screens show for `CCC(C)NC(=O)c1ccc2c(c1)OCCCO2` (centres undefined)?
ALOX12 inh: 9%

How did COc1ccc(OCCCC(=O)Nc2cc(S(=O)(=O)N3CCCCC3)ccc2C)cc1 do in these assays?
DT40 TDP1 CPT: 21µM*; ALOX12 inh: 7%; TDP1 cell noCPT: inconclusive; ELG1 DNA repair: inconclusive

Results for CC1=C(C(=O)OCCOc2ccccc2)C(c2ccc(C)o2)C2=C(CC(C)(C)CC2=O)N1 (centres undefined) ?
VP16 counter: 2%; RORgamma inh: -28%; DT40 TDP1 CPT: inconclusive; ALOX12 inh: 86%; TDP1 cell noCPT: inconclusive; ELG1 DNA repair: -28%

What do the screens show for `CCN(CC)c1nc(C=Cc2ccc(N(C)C)cc2)c2nccnc2n1`?
DT40 TDP1 CPT: 23µM*; ALOX12 inh: inconclusive; TDP1 cell noCPT: 21µM*

How did Cn1c(=O)c2c(-c3ccccc3)n(-c3ccc(N)cc3)cc2n(C)c1=O do in these assays?
DT40 TDP1 CPT: inconclusive; ALOX12 inh: inconclusive; TDP1 cell noCPT: 15µM*

What do the screens show for `COc1cccc(N/C=C(\C#N)c2ccc(OCCCF)cc2)c1`?
VP16 counter: 7%; RORgamma inh: 20%; DT40 TDP1 CPT: 18µM*; ALOX12 inh: 0%; TDP1 cell noCPT: inconclusive; ELG1 DNA repair: 21%

What do the screens show for `Cc1ccc(-c2ccc(/C=C(\C#N)C(N)=S)n2C)cc1`?
VP16 counter: inconclusive; RORgamma inh: 2.2µM*; DT40 TDP1 CPT: -1%; ALOX12 inh: 47%; TDP1 cell noCPT: -12%; ELG1 DNA repair: inconclusive

How did CCCCCCNc1nc2c(c(=O)[nH]c(=O)n2C)n1CC(O)COC(C)C (centres undefined) do in these assays?
ALOX12 inh: 8%

How did CC1CCN(CCNC(=O)c2n[nH]c(=O)c3ccccc23)CC1 do in these assays?
ALOX12 inh: -3%

How did C/C(=N/Nc1ccc(S(N)(=O)=O)cc1[N+](=O)[O-])c1cccc(Br)c1 do in these assays?
ALOX12 inh: -30%

Results for CCOc1ccc(NC(=O)CCn2c(-c3ccc(F)cc3)cc(C(C)=O)c2C)cc1 ?
DT40 TDP1 CPT: 21µM*; ALOX12 inh: -17%; TDP1 cell noCPT: 23µM*

What do the screens show for `Cc1c(C(=O)N2CCN(c3ccc(C(F)(F)F)cn3)CC2)oc2ccccc12`?
VP16 counter: -9%; RORgamma inh: 3%; DT40 TDP1 CPT: 23µM*; ALOX12 inh: 0%; TDP1 cell noCPT: 18µM*; ELG1 DNA repair: -14%

What do the screens show for `CNC(=O)Nc1cccc(C(F)(F)F)c1`?
VP16 counter: -8%; RORgamma inh: 2%; DT40 TDP1 CPT: -17%; ALOX12 inh: 0%; TDP1 cell noCPT: -1%; ELG1 DNA repair: 2%

Results for CCc1nnc2c(NCCc3ccc(OC)c(OC)c3)nc3ccccc3n12 ?
VP16 counter: 2%; RORgamma inh: 10%; DT40 TDP1 CPT: inconclusive; ALOX12 inh: -5%; TDP1 cell noCPT: 16µM*; ELG1 DNA repair: 1%

How did Cc1ccccc1CN1CCN2C(=O)N(C3CCCCC3)C[C@H]2C1 do in these assays?
ALOX12 inh: 9%[176 µM]

What do the screens show for `COCCNC(=O)c1ccc2c(=O)n(CCOC)c(SCC(=O)c3c[nH]c4ccccc34)nc2c1`?
DT40 TDP1 CPT: 23µM*; ALOX12 inh: 12%; TDP1 cell noCPT: 13µM*

What do the screens show for `OCC1(Cc2ccc(F)cc2)CCCN(Cc2ccc(F)cc2Cl)C1` (centres undefined)?
VP16 counter: -9%; RORgamma inh: inconclusive; DT40 TDP1 CPT: -23%; ALOX12 inh: inconclusive; TDP1 cell noCPT: 26µM*; ELG1 DNA repair: -2%
